Some of the results follow. Results filed as inconclusive are left out. The source made the active and inactive calls. The call rests on the fitted dose curve; in most records, active means well fitted inhibition curve with a large enough effect; inconclusive means small, poorly fitted or top-dose-only effect; inactive means flat fitted curve, though single readings scatter.
Assay: qHTS of pediatric cancer cell lines to identify multiple opportunities for drug repurposing: Orthogonal 3D viability screen for SK-N-SH cells
Settings: SK-N-SH 3D spheroid viability, PI/Hoechst imaging, 72 h
From the text: Drug repurposing or repositioning has been offered as a strategy for drug development in oncology programs. This approach has special potential for childhood cancers and other rare or orphan diseases, where the expected return on new drug development has been a disincentive to pharmaceuticals. […] In this project we exploit the poly-pharmacology of drugs to discover new indications via phenotypic screening of a panel of 19 well-characterized cell lines derived from solid tumors seen in children and adolescents. The goal is to identify approved drugs with previously unrecognized anticancer properties that has the potential to reveal new mechanisms and biological processes involved in carcinogenesis or drug resistance. We employed a titration-based paradigm (quantitative high-throughput screening or qHTS), where all compounds were tested at multiple concentrations for their effect on cell viability. Concentration-response curves (CRCs) were derived directly from the primary screen, and both potency and efficacy values were used to identify compounds with robust bioactivity profiles. […] These two assays will be used to validate active compounds and assess the correlation of compound's potency in 2D vs 3D cultures on selected cell lines. Assay Submitter: Nathalia J. Martinez, National Center for Advancing Translational Sciences, National Institutes of Health, Rockville, MD, USA; email: natalia.martinez@nih.gov Shen, M et al. Quantitative high-throughput phenotypic screening of pediatric cancer cell lines identifies multiple opportunities for drug repurposing. Oncotarget 2017 Dec 19;9(4):4758-4772. PMID 29435139.
The cells were obtained from University of North Carolina (UNC), Pediatric Preclinical Testing Program (PPT), and Coriell Institute (CI). qHTS viability in 3D culture: Cells were assayed in phenol red-free growth media at a density of 1,000 cells/well, with the exception of Daoy, and SH-N-SH which were assayed at 1,500 cells/ well. Thirty muL of cells were dispensed into 384-well, ULA, round bottom plates (Corning) using a Multidrop dispenser. Plates were spun down at 1,000 rpm for 1 min and incubated at 37 degrees C, 5% CO2, under a humidified atmosphere for either 24 (Daoy) or 48 hours (all other cell lines) to allow spheroid formation. Ninety-two nanoliter of compounds and controls (neutral control DMSO or positive control bortezomib at final concentrations of 0.5 µM) were subsequently transferred via GNF Pintool. Plates were sealed using a breathable seal (Diversified Biotech, Dedham, MA) and incubated for 72 hours at 37 degrees C. Spheroid viability was first determined by high-content imaging using Hoechst 33342 and Propidium Iodide (PI, ThermoFisher Scientific), followed by addition of CellTiter-Glo 3D (Promega). Specifically, 3 µL/well of PBS containing a 1:500 dilution of both dyes was dispensed using Multidrop. Dyes were incubated for 1 hour before imaging using the Celigo Image Cytometer. Then, 20 µl of CellTiter-Glo 3D were added per well. Plates were incubated for 30 min at RT on a VWR microplate shaker (300 rpm) and analyzed for luminescence intensity using a ViewLux High-throughput CCD imager equipped with clear filters. Image analysis was done using the Celigo Tumorsphere 1+2+3 application software as previously described. […] The data were exported to Excel, and the average fluorescent intensities were used to calculate the ratio of PI over Hoechst, which was used to quantify viability. […]

SMILES	Potency
CC[C@H]1CN2CCc3cc(OC)c(OC)cc3[C@@H]2C[C@@H]1C[C@H]1NCCc2cc(OC)c(OC)cc21	72.2 nM (active)
CC[C@]1(O)C[C@@H]2CN(CCc3c([nH]c4ccccc34)[C@@](C(=O)OC)(c3cc4c(cc3OC)N(C)[C@H]3[C@@](O)(C(=O)OC)[C@H](OC(C)=O)[C@]5(CC)C=CCN6CC[C@]43[C@@H]65)C2)C1	90.9 nM (active)
COC(=O)Nc1nc2ccc(Sc3ccccc3)cc2[nH]1	1620 nM (active)
CC1(C)O[C@@H]2C[C@@H]3[C@H]4C[C@@H](F)C5=CC(=O)C=C[C@]5(C)[C@@]4(F)[C@@H](O)C[C@]3(C)[C@]2(C(=O)CO)O1	456 nM (active)
CC(NCc1ccc2c(c1)nc(NC(=O)c1ccc(-c3cn[nH]c3)s1)n2CC(C)(C)O)C(C)(C)C (stereo not given)	204 nM (active)

— PubChem BioAssay AID1347135 (National Center for Advancing Translational Sciences (NCATS), 2019)
